In the library only some 2.7% were active in any assay of this set; here they are far more common.
ERa SRC1 pot: enhancers of ERα–SRC-1 coactivator binding, primary screen, biochemical, TR-FRET, ERα LBD, low estradiol. Estrogen receptor (Homo sapiens), P03372. TR-FRET ERalpha-LBD/SRC-Cy5 coactivator binding, 2 h; 100 = basal binding, no effect. coactivator binding (% of control), % at 25.6 µM. 86,000 tested, 1.3% active; in the data active means activity above about 200%;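 further: binding measured in presence of low estradiol as agonist stimulus; 0% = peptide alone without receptor and 100% = receptor with peptide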
ERa SRC1 inh: ERα–SRC-1 coactivator interaction inhibitors, primary screen, biochemical, TR-FRET, ERα LBD, estradiol-bound; Estrogen receptor (Homo sapiens), P03372; TR-FRET ER-alpha LBD / SRC-1 peptide; inhibition, % at 25.6 µM; 86,000 tested, 1.7% active; AID 629, 2007; in the data active means inhibition above about 50%;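 further: 0% = receptor plus peptide control and 100% = peptide only without receptor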
ERb SRC1 inh: inhibitors of ERβ-SRC1 coactivator interaction, primary screen, biochemical, TR-FRET, ERβ LBD, SRC-1 peptide; 86,000 tested, 1.3% active; Estrogen receptor beta (Homo sapiens), Q92731; TR-FRET ER-beta LBD / SRC1-Cy5 peptide binding; receptor agonist-loaded with 1 µM estradiol; AID 633, 2007; inhibition, % at 25.6 µM;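 active means compounds whose percent inhibition of the receptor-coactivator binding signal exceeds about 50% in the single-dose screen, limit read from the data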;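 further: 0% = receptor plus peptide wells without compound and 100% = peptide-only wells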
Target sequence (Q92731 whole entry, looked up, the tested form may be a part): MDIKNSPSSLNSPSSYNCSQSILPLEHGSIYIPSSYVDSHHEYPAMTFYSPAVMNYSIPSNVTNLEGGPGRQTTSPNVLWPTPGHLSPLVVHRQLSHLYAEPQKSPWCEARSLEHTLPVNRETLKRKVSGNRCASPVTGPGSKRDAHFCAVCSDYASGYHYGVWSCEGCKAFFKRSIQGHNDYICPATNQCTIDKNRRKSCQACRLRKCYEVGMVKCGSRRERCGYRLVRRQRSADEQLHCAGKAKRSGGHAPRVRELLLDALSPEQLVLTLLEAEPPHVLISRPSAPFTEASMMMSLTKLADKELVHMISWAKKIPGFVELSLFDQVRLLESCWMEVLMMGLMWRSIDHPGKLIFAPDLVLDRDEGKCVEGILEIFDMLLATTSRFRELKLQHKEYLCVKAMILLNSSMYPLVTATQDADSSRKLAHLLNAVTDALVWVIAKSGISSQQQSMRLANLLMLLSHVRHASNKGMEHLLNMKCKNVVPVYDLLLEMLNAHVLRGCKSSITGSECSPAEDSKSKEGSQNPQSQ
MRP resist rev: reversal of MRP1-mediated doxorubicin resistance, primary screen, H69AR cells, doxorubicin co-treatment; H69AR cells + 2 uM doxorubicin, CellTiter-Glo, 72 h; differential viability (reversal), % at 10 µM; 85,000 tested, 0.04% active;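 active means viability drop by adding the cancer drug above about 55%, with treated viability meeting a 40% cutoff, limit read from the data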;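 further: viability without doxorubicin minus viability with 2 µM doxorubicin for each compound; larger differential means the compound sensitizes cells more to doxorubicin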
MRP1 act: H69AR viability gain despite doxorubicin, primary screen, MRP-1 activator project, H69AR cells, CellTiter-Glo; 140,000 tested, 0.61% active; viability increase, % at 10 µM; viability rescue; AID 799, 2007;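 active means viability gain under doxorubicin at or above a set limit, the compound median plus 3 SD, cut at about 4.7% in these data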;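 further: MRP-1 overexpressing cells given doxorubicin 25 µM after compound pretreatment; 18-22 h compound pretreatment then 72 h with doxorubicin before readout; 0% = doxorubicin-only wells and 100% = vehicle-treated cells without doxorubicin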
An asterisk follows results filed as active; [ ] = another dose, or the depositor's remark.

For CCCNC(=O)Cn1c(=O)/c(=C\c2ccc(-c3ccc([N+](=O)[O-])cc3)o2)s/c1=C\C(=O)C(C)(C)C the results were MRP1 act -4.3.
For C=CCn1c(NC(=O)c2ccccc2)c(C#N)c2nc3ccccc3nc21 the results were ERa SRC1 pot 36.2, ERa SRC1 inh 73.7*[fluorescence artefact?], ERb SRC1 inh 42.1 and MRP resist rev 0.3.
`COc1ccc(OCc2nnc(SCC(=O)O)n2N)cc1` gave ERa SRC1 pot 109.9, ERa SRC1 inh -28.6, ERb SRC1 inh -24.2, MRP resist rev 5.5 and MRP1 act -1.4.
`Cc1cc(N2CCN(S(=O)(=O)c3ccc4c(c3)OCCO4)CC2)n2ncnc2n1` gave ERa SRC1 pot 116.9, ERa SRC1 inh -2.0, ERb SRC1 inh -9.0, MRP resist rev 10.7 and MRP1 act -0.8.
CCC(C)NC(=O)COC(=O)c1oc2ccccc2c1CSc1ccc(Cl)cc1 (centres undefined) was read as MRP1 act -1.1.
Screening COc1ccc(CSC2=NCCN2)cc1Cl returned ERa SRC1 pot 106.2, ERa SRC1 inh -3.4, ERb SRC1 inh 16.1, MRP resist rev 5.3 and MRP1 act 9.7*.
Screening O=C(Cc1cn2ccsc2n1)OCc1nc2ccccc2s1 returned ERa SRC1 pot 36.9, ERa SRC1 inh 64.0*, ERb SRC1 inh 63.6*[fluorescence artefact?], MRP resist rev 2.4 and MRP1 act -0.7.
O=C(c1cccn2c(=O)c3cc(Cl)ccc3nc12)N1CCOCC1 was read as ERa SRC1 pot 108.6, ERa SRC1 inh -8.2, ERb SRC1 inh 1.0, MRP resist rev 7.6 and MRP1 act 2.7.
Screening CC1=C(C)/C(=N\OS(=O)(=O)c2ccccc2)C=CC1=O returned ERa SRC1 pot 90.0, ERa SRC1 inh 7.7, ERb SRC1 inh 4.1, MRP resist rev -1.3 and MRP1 act -2.5.
COc1cc(/C=N/n2nnnc2Nc2ccccc2)cc(OC)c1OC was read as MRP1 act -3.5.
For COc1ccc(S(=O)(=O)N(CCCN2CCOCC2)Cc2ccc(OC)c(OC)c2)cc1 the results were ERa SRC1 pot 132.2, ERa SRC1 inh -9.2, ERb SRC1 inh 0.6, MRP resist rev 3.9 and MRP1 act -2.5.
Screening CCc1nnc(NC(=O)c2ccc(S(=O)(=O)NCC(C)C)cc2)s1 returned MRP1 act 9.6*.
Screening COC(=O)c1ccc2c(=O)n(CCCCCC(=O)O)c(=S)[nH]c2c1 returned MRP1 act -2.2.
`CCCC(=O)Nc1ccc(C(=O)NNC(=O)c2ccco2)cc1` gave MRP1 act -0.1.
COc1cc(-c2nc(-c3cccnc3)no2)cc(OC)c1OC was read as MRP1 act -1.0.
Cc1cc(Cl)ccc1OCC(=O)OC(C)C(=O)N(C)C (centres undefined) was read as ERa SRC1 pot 59.6, ERa SRC1 inh 51.4*, ERb SRC1 inh 57.3*, MRP resist rev 8.9 and MRP1 act -0.5.
C=CCn1c(COc2ccc(F)cc2)nnc1SCC(=O)NC(=O)NCc1ccco1 was read as ERa SRC1 pot 70.1, ERa SRC1 inh 71.2*[fluorescence artefact?], ERb SRC1 inh 46.0, MRP resist rev -21.7 and MRP1 act -3.2.
For CCC(C)n1cnc2c(c1=O)c1nc3ccccc3nc1n2-c1ccc2c(c1)OCCO2 (centres undefined) the results were ERa SRC1 pot 246.1*, ERa SRC1 inh 30.4, ERb SRC1 inh 10.3, MRP resist rev -6.9 and MRP1 act -0.5.
CCOC(=O)CCC(=O)Nc1ccccc1C(N)=O was read as ERa SRC1 pot 129.2, ERa SRC1 inh 52.5*, ERb SRC1 inh -3.1, MRP resist rev -3.7 and MRP1 act -1.0.
`Cc1ccc(/C=C/C(=O)Nc2cc(=O)n(C)c(=O)n2C)o1` gave MRP1 act -0.4.
Cc1ccc(Cl)cc1N1CCN(c2cccc[n+]2C)CC1 was read as MRP1 act -2.8.
For O=C(CSc1nnc(-c2ccncc2)n1-c1ccc(F)cc1)NC(=O)NCc1ccco1 the results were ERa SRC1 pot 78.2, ERa SRC1 inh 68.0*[fluorescence artefact?], ERb SRC1 inh 54.6*[fluorescence artefact?], MRP resist rev 1.5 and MRP1 act -2.5.
`CN1CCN(c2nc(-c3ccccn3)nc3ccccc23)CC1` gave ERa SRC1 pot 91.6, ERa SRC1 inh -2.4, ERb SRC1 inh -16.3, MRP resist rev 67.7* and MRP1 act -3.4.
For Cc1ccc(/C=C2\SC(=S)N(c3c(C)n(C)n(-c4ccccc4)c3=O)C2=O)cc1 the results were MRP1 act 7.6*.
`C=CCSc1nc(N)c(C#N)c(-c2ccccc2)c1C#N` gave ERa SRC1 pot 237.6*[fluorescence artefact?], ERa SRC1 inh 18.7, ERb SRC1 inh 29.9, MRP resist rev 5.2 and MRP1 act -1.8.
Screening CCc1cccc(NC(=O)CSc2nc3c(c(=O)[nH]2)CCCC3)c1 returned MRP1 act -2.4.
Screening Cc1cc(C)c2c(=O)cc(C(F)F)oc2c1 returned ERa SRC1 pot 68.3, ERa SRC1 inh 46.2, ERb SRC1 inh 1.1, MRP resist rev -5.6 and MRP1 act -0.3.
For CCOC(=O)c1c(NC(=O)c2cccs2)sc2c1CCC2 the results were ERa SRC1 pot 262.5*[fluorescence artefact?], ERa SRC1 inh 16.4, ERb SRC1 inh 15.3 and MRP resist rev -2.5.
CCc1ccc(-c2nc(C(N)=O)c3[nH]c(=O)n(-c4ccccc4OC)c3n2)cc1 was read as ERa SRC1 pot 300.2*[fluorescence artefact?], ERa SRC1 inh 19.7, ERb SRC1 inh 12.0, MRP resist rev -1.7 and MRP1 act -6.1.
N#Cc1ccsc1NC(=O)COc1ccc(-c2nnco2)cc1 was read as ERa SRC1 pot 30.9, ERa SRC1 inh 80.3*[fluorescence artefact?], ERb SRC1 inh 44.0, MRP resist rev 5.6 and MRP1 act -2.2.
Screening COc1ccc(Nc2nnc(SCc3cc(=O)n4ccsc4n3)s2)cc1 returned ERa SRC1 pot 51.9, ERa SRC1 inh 76.4*[fluorescence artefact?], ERb SRC1 inh 52.1*, MRP resist rev 4.1 and MRP1 act -0.8.
CCS(=O)(=O)Nc1ccc(C(=O)CC2(O)C(=O)Nc3ccccc32)cc1 (centres undefined) was read as ERa SRC1 pot 218.7*[fluorescence artefact?], ERa SRC1 inh -2.8, ERb SRC1 inh -4.0, MRP resist rev -9.2 and MRP1 act -0.9.
CCC(CC)C(=O)Nc1cccc(C(=O)Nc2ccc(S(=O)(=O)Nc3ccc(C)cc3)cc2)c1 was read as MRP1 act -5.7.
